# Compound activity as filed in PubChem.
# This is a sample that favours compounds with a hit; in the whole collection about 4.1% have one here.
# aSyn 5UTR inh = MLPCN primary screen, SNCA 5' untranslated region; inhibition, % (tested at 7.5 µM); 300,000 tested, 0.82% active; alpha-synuclein 5'UTR reporter, inhibitor activity; in the data active = inhibition above about 60%;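 note: H4 neuroglioblastoma cells stably carrying SNCA 5'UTR luciferase fusion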
# Gli-Sufu antag = Gli-Sufu pathway antagonists, primary screen, luciferase luminescence, Sufu-KO-LIGHT cells, uHTS; 340,000 tested, 0.74% active; inhibition, % at 5 µM; Sufu-KO-LIGHT fibroblasts, Gli luciferase reporter luminescence;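 active = inhibition above about 55%, limit read from the data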
# Jurkat NFkB inh = inhibitors of induced NF-kB luciferase reporter, primary screen, TCR NF-kB activation inhibitor project, cell-based, luminescence, uHTS; Jurkat, PMA/ionomycin-induced NF-kB luciferase reporter; inhibition, % at 4 µM; 330,000 tested, 0.53% active; AID 435003, 2010; in the data active = inhibition above about 50%
# Mdm2 MdmX PPI = inhibitors of human Mdm2-MdmX association, primary screen, cell-based, luminescence, split luciferase, SaOS-2, uHTS; AID 485346, 2010; inhibition, % at 8 µM; SaOS-2 split-luciferase Mdm2/MdmX complementation; 330,000 tested, 3% active;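 active = inhibition of at least 50% at 8 µM in the primary screen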
# KLF5 inhibitor = KLF5 expression inhibitors, primary screen, DLD-1 cells, luminescence | DLD-1 KLF5 promoter-luciferase reporter | inhibition, % at 5 µM | 290,000 tested, 0.23% active | AID 1700, 2009;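 active = inhibition above a per-plate limit of that plate's mean compound inhibition plus 3 SD, cut at about 60% in these data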;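 note: higher means less KLF5 promoter-driven luciferase light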
# 697 NFkB inh = inhibitors of PMA/ionomycin-induced NF-kB reporter, 697 cells, primary screen, B-cell NF-kB inhibitor project, cell-based, luminescence, uHTS; AID 435022, 2010; 330,000 tested, 0.33% active; 697 B-cell NF-kB luciferase reporter, 16 h; inhibition, % at 4 µM; in the data active = inhibition above about 35%
# Mdm2 MdmX conf = Mdm2-MdmX complex disruptors, retested hits, confirmation, luminescence, single concentration. inhibition, % at 8 µM. shares compounds with Mdm2 MdmX PPI. 10,000 tested, 55% active. Mdm2-MdmX binding, luminescent assay; in the data active = inhibition above about 40%
# FLuc counter = full-length luciferase signal inhibition, confirmation, counter-screen for Mdm2/MdmX interaction inhibitor project, cell-based, single concentration, SaOS-2. shares compounds with Mdm2 MdmX PPI. SaOS-2 full-length luciferase counterscreen, luminescence. inhibition, % at 8 µM. 6,200 tested, 77% active;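 active = mean inhibition at 8 µM reaching about 37%, which flags the compound as non-specific, limit read from the data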;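 note: p53-null SaOS-2 cells with luciferase driven by a doxycycline-inducible promoter; compound on cells about two nights before reading with doxycycline added after day one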
# Numbers stand for hits; . = inactive; / = not tested or not shown.
SMILES,aSyn 5UTR inh,Gli-Sufu antag,Jurkat NFkB inh,Mdm2 MdmX PPI,KLF5 inhibitor,697 NFkB inh,Mdm2 MdmX conf,FLuc counter
CCCCCc1cc(=O)oc2c(C(CCN(CC)CC)c3ccc(N(C)C)cc3)c(OC)cc(OC)c12 (centres undefined),.,.,.,90.1,/,.,.,/
CCOc1ccc(OCCNC(=O)C(NC(=O)c2c(F)cccc2F)C(C)C)cc1 (centres undefined),/,.,.,.,/,.,/,/
CCC(C)c1ccc(NC(=S)NC2CCN(Cc3ccccc3)CC2)cc1 (centres undefined),.,.,.,75.7,.,.,.,/
CC1(C)Cc2c(ccc3ccccc23)C(c2cc3ccccc3oc2=O)=N1,.,.,.,.,.,.,/,/
C=CCn1c(SCC(=O)c2[nH]c(C)c(C(=O)OCC)c2C)nc2scc(-c3ccc(OC)cc3)c2c1=O,.,.,/,/,.,/,/,/
CCc1ccccc1OCC(=O)Nc1cc(S(=O)(=O)N2CCOCC2)ccc1N1CCCCC1,/,.,.,52,/,.,41,83
COc1ccc(NC(=O)c2cc3c(-c4ccc(OC)c(OC)c4)nn(C)c3s2)cc1OC,.,.,.,97,.,.,67,50
COc1ccc2[nH]c3c(c2c1)CCN1C(=O)C(CC(=O)NCCN2CCOCC2)C[C@H](C(=O)N2CCOCC2)[C@@]31CCC1CCCC1 (some centres undefined),/,.,/,66.5,/,.,.,/
O=C(Nc1nc2ccccc2n1CCOc1ccc(Cl)cc1)c1ccco1,.,.,.,67,.,.,50,72
Cc1ccc2c(c1)c(/C=C/c1cc[n+](C)cc1)c(C)n2C,.,57,.,83,.,.,59,49
Cc1nc(-n2[nH]c3c(c2=O)CCCC3)[nH]c(=O)c1Cc1ccccc1,89.8,.,.,58.1,.,.,64.2,.
CCOC(=O)c1cccc2c1-c1ccccc1/C2=N/O,.,.,.,76,.,.,57,.
CCCN(CC(=O)Nc1cc(Cl)ccc1Cl)C(=O)c1ccccc1SCC(=O)N1CCCC1,.,.,.,.,/,.,/,/
COc1cc(/C=N/n2c(COc3ccccc3)n[nH]c2=S)cc(Br)c1O,.,.,.,.,.,.,/,/
CCS(=O)(=O)CCSc1nc2ccccc2s1,.,.,.,.,.,.,/,/
COc1cccc(CNC(=O)[C@@H](C)N2C(=O)N3CCc4c([nH]c5ccc(OC)cc45)C3(C)C2=O)c1 (some centres undefined),.,.,.,.,.,.,/,/
CCOCc1c(C(=O)NCC(c2ccco2)N2CCCC2)oc2ccccc12 (centres undefined),/,.,.,.,/,.,/,/
N#C/C(=C/c1ccc(F)cc1)c1nnc(NC(=O)c2ccccc2)s1,.,.,.,74,.,.,.,/
O=[N+]([O-])c1ccc(-c2nc(Nc3cccc(O)c3)c3ccccc3n2)cc1,.,.,.,82,.,.,.,/
CC(=O)O[C@H]1C[C@@]2(C)[C@@H](C[C@@H](O)[C@H]3[C@@]4(C)CC[C@@H](O)[C@@H](C)[C@@H]4CC[C@@]32C)/C1=C(\CCC=C(C)C)C(=O)O,.,.,.,.,/,.,/,/
COC(=O)COc1cccc2c(=O)n(CC(=O)N3CCC(C)CC3)ccc12,.,.,.,.,.,.,/,/
COc1ccc2c(c1)c1ccc3c(c1n2C)C(=O)C=CC3=O,/,.,.,93,.,.,74,58
Cc1ccc(N=Nc2ccc(O)c3ncccc23)cc1C,74,.,.,78,.,.,88,.
CN(c1ccc(Br)cc1)S(=O)(=O)c1ccc2[nH]cc(C(=O)NCCN3CCOCC3)c(=O)c2c1,.,.,.,.,.,.,/,/
COc1ccc(CCn2c(=N)c(C(=O)NC3CCCC3)cc3c(=O)n4cccc(C)c4nc32)cc1,.,.,.,88,.,.,53,58
SMILES,aSyn 5UTR inh,Gli-Sufu antag,Jurkat NFkB inh,Mdm2 MdmX PPI,KLF5 inhibitor,697 NFkB inh,Mdm2 MdmX conf,FLuc counter
COc1ccc(NC(=O)Nc2nc3ccccc3s2)cc1,.,.,.,.,.,.,/,/
Cc1ccc2cccc(NC(=O)c3ccc(Br)o3)c2n1,.,.,.,61,.,.,63,55
COc1ccc(-n2c(C)cc(C(=O)CCl)c2C)cc1,65,.,.,100,.,.,61,49
COc1ccc(CNC(=O)C(=O)NCCC2CCCCN2S(=O)(=O)c2ccccc2)cc1 (centres undefined),.,.,.,.,/,.,/,/
CCOC(=O)C1(CC2CCCCO2)CCN(C(=O)NCc2ccccc2)CC1 (centres undefined),.,.,.,.,.,.,/,/
CSCCC(NC(=O)COc1ccccc1)C(=O)OC(C)C(=O)Nc1ccccc1C (centres undefined),.,.,.,.,/,.,/,/
CC(C)[C@@]1(c2ccc(Cl)cc2)ON(c2ccccc2C(F)(F)F)C1=O,/,/,.,75.0,/,.,43.8,49.6
COc1ccc(Nc2nc3ccc(C)cc3cc2C#N)c(OC)c1,.,.,.,.,.,.,/,/
Cc1nn(-c2cccc(C(F)(F)F)c2)c(Cl)c1/C=N/Nc1cccc(C(=O)O)c1,.,.,/,/,.,/,/,/
CCOCCCn1c(=N)c(C(=O)Nc2cc(C)on2)cc2c(=O)n3ccccc3nc21,/,/,/,/,.,/,/,/
COc1ccc(-c2nc3ccc(C)cn3c2NCc2ccccc2)cc1SC1CCCCC1,.,.,.,53,/,.,.,/
CCC(=NC)C1=C(O)CC(c2ccccc2)CC1=O (centres undefined),.,.,.,.,.,.,/,/
CCn1c(Oc2ccccc2C)nc2c1c(=O)n(C)c(=O)n2C,.,.,.,57,.,.,42,43
CC1(C)Cc2ccccc2C(c2cc3ccccc3oc2=O)=N1,.,.,.,62.3,.,.,.,/
CCc1ccc(S(=O)(=O)Nc2ccc(O)c3c(=O)cc(-c4ccccc4Cl)oc23)cc1,.,.,.,.,/,.,/,/
COc1ccc(NC(=O)C(=O)NCCC2CCCCN2S(=O)(=O)c2ccccc2)cc1 (centres undefined),.,.,.,55,/,.,79,56
COc1cc(OC)cc(-c2nnc(NC(=O)c3ccc4c(c3)OCCO4)o2)c1,.,.,.,52.8,.,.,.,/
CNC(=O)c1ccsc1NC(=O)c1ccc2c(c1)CCCC2,.,.,.,.,.,.,/,/
COc1ccc2nc(NC(=O)C3CCCN(S(=O)(=O)c4cccs4)C3)sc2c1 (centres undefined),.,.,.,.,.,.,/,/
CCCCCc1cc(=O)oc2c(C(CCN3CCCCC3)c3cc(OC)c(OC)c(OC)c3)c(OC)cc(OC)c12 (centres undefined),.,.,.,97.8,/,.,46.5,.
COc1ccc(-n2nc(C(=O)NCC(=O)Nc3cc(OC)c(OC)c(OC)c3)c3ccccc3c2=O)cc1,.,.,.,52,.,.,.,/
COc1ccc(CCN(C)C(=O)c2cc(S(=O)(=O)N3CCCCC3)ccc2Cl)cc1OC,.,.,.,.,/,.,/,/
